High-throughput results (PubChem BioAssay)
Tau ThT inhib = qHTS for Inhibitors of Tau Fibril Formation, Thioflavin T Binding. Microtubule-associated protein tau (Homo sapiens), P10636. recombinant tau K18 P301L, heparin-induced fibrillization, ThT fluorescence. Potency, µM (highest dose often 57.4 µM), actives largely listed as inhibitors. 270,000 compounds, 2.1% hits. AID 1460, 2008; note: nearly all actives have a fitted effect of over 55% in size
Target sequence (P10636 561-689 P618L limits assumed): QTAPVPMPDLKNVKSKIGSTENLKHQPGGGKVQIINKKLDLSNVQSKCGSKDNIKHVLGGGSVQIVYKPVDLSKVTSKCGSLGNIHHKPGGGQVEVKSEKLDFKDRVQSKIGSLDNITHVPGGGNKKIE
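Aggregation was driven by heparin (20 uM final) acting on recombinant tau […] bearing P301L in 100 mM sodium acetate pH 7; fibrils were detected with Thioflavin T.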
Sfp inh = qHTS Assay for Inhibitors of Bacillus subtilis Sfp phosphopantetheinyl transferase (PPTase); 4'-phosphopantetheinyl transferase ffp (Bacillus subtilis), Q9F4F7; 310,000 compounds, 3.5% hits; Biochemical Sfp PPTase activity, qHTS; Potency, µM, most hits filed as inhibitors;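 note: the enzyme is Sfp with the accession as filed and its product quenches rhodamine fluorescence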
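Step 1, compound plus 15 nM Sfp-PPTase, 15 min, room temperature. Step 2, add rhodamine-CoA (5 uM) and BHQ-2-YbbR (12.5 uM). Step 3, read 525/598 nm fluorescence at 0 and 30 min.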
Coupling enz = qHTS Assay for Inhibitors of Fructose-1,6-bisphosphate Aldolase from Giardia Lamblia: Coupling assay counterscreen; coupling enzyme system counterscreen, AmpLite Red fluorescence; activity change, negative = inhibition, % at 58.2 µM, hits read low; 290,000 compounds, 0.67% hits; in the data active = activity change below about -30%
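Compounds tested against the coupling enzymes alone at 57.5 uM final; readout was AmpLite Red fluorescence (525/598 nm) after 20 min at RT.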
Tau FP inhib = qHTS for Inhibitors of Tau Fibril Formation, Fluorescence Polarization; Microtubule-associated protein tau (Homo sapiens), P10636; K18 P301L tau heparin fibrillization, Alexa594 FP, 6 h; Potency, µM (doses to about 57.7 µM), hits mostly inhibitors; 280,000 compounds, 0.39% hits; AID 1468, 2008; note: nearly all actives have a fitted effect of over 55% in size
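FP of Alexa 594-tau after heparin (20 uM) induction. Substrate: human K18 P301L, 15 uM unlabeled, 0.24 uM labeled. Buffer 100 mM sodium acetate pH 7. 6 hr, 37 C.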
Tau fluor counter = Counterscreen qHTS for Inhibitors of Tau Fibril Formation, Fluorescence Polarization; tau K18 P301L (four-repeat tau fragment) Alexa594 fluorescence, heparin fibrillization; Potency, µM (highest dose often 57.7 µM); 280,000 compounds, 0.93% hits; AID 1463, 2008; note: nearly all actives have a fitted effect of over 55% in size
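Human K18 P301L tau (15 uM unlabeled plus 0.24 uM Alexa 594-labeled, final) in 100 mM sodium acetate pH 7 was mixed with compound and 20 uM heparin and incubated 6 hr at 37 C.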
KDM4E inh = qHTS Assay for Inhibitors of Human Jumonji Domain Containing 2E (JMJD2E). JMJD2E catalytic domain, FDH-coupled NADH fluorescence (FDH is formaldehyde dehydrogenase). Potency, µM (top dose mostly 57.1 µM), hits mostly inhibitors. Lysine-specific demethylase 4E (Homo sapiens), B2RXH2. 230,000 compounds, 1.6% hits; active = well fitted inhibition curve with a large enough effect, not every such curve was filed as active; inconclusive = small, poorly fitted or top-dose-only effect, or another doubt; inactive = no such curve, though single readings can be large or run the other way; note: nearly all actives have a fitted effect of over 50% in size
Target sequence (B2RXH2 1-337 limits assumed): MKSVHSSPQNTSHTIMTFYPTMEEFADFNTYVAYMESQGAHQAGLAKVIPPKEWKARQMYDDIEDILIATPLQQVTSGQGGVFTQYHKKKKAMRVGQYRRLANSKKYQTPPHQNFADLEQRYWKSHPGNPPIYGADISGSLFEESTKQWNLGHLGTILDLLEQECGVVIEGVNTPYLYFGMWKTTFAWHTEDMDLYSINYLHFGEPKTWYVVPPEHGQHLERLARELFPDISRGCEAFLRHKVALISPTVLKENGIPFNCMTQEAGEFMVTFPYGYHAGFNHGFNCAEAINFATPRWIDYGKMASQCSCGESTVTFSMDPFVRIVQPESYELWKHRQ
A number is an active result; . = inactive; ? = inconclusive; / = no result given; [ ] = another dose, or the depositor's remark. The list is not random: actives were taken first. Their share in the collection is about 5.3%. Unless noted, calls come from the whole dose curve; as a rule, active = well fitted curve in the direction sought with a large enough effect; inconclusive = small, poorly fitted or top-dose-only effect, or another doubt; inactive = no such curve, though single readings can be large; an effect the other way counts as inactive or inconclusive.

SMILES	Tau ThT inhib	Sfp inh	Coupling enz	Tau FP inhib	Tau fluor counter	KDM4E inh
CCOc1ccc(N(C(=O)CC(C)C)S(=O)(=O)c2ccc3c(c2)oc(=O)n3C)cc1	?	/	/	.	.	/
CCOc1ccc(-c2cc3c(=O)n(CC(=O)NCc4ccccc4)ccn3n2)cc1	.	/	/	.	.	/
O=C(O)CCc1ccc(-c2cccs2)n1Cc1ccco1	?	25µM	.	.	.	?
CC1(C(=O)O)NCCc2cc(O)c(O)cc21 (centres undefined)	20µM	56µM	/	?	.	/
CCOC(=O)c1c(C)[nH]c(C)c1S(=O)(=O)N1CCCC(C(=O)N2CCN(c3cccc(Cl)c3)CC2)C1 (centres undefined)	?	/	/	.	?	/
CC(=O)NNc1nc(-c2ccc(C)cc2)cs1	?	39.8µM	.	.	.	?
CCc1nnc(N/N=C/c2ccc(-c3ccc([N+](=O)[O-])cc3)o2)n1N	1.8µM	?	-37	?	?	.
CC[n+]1ccc(/C=C2\Sc3ccccc3N2CCCS(=O)(=O)[O-])c2ccccc21	?	.	.	.	.	?
Cc1nc(C)c(C(=O)Nc2ncc([N+](=O)[O-])s2)o1	25µM	.	.	?	.	.
C[N+]1(C)[C@@H]2CC(OC(=O)C(O)(c3cccs3)c3cccs3)C[C@H]1[C@@H]1O[C@@H]12 (some centres undefined)	/	.	/	/	/	/
CC(C)(C)c1ccc(OCC(=O)Nc2c(C(=O)c3ccc(F)cc3)oc3ccccc23)cc1	.	/	/	?	.	/
O=C(O)C1OC(Oc2cc3oc(-c4ccccc4)cc(=O)c3c(O)c2O)C(O)C(O)C1O (centres undefined)	?	8.91µM	.	.	.	.
Cc1cccc(N=Cc2[nH]c3ccc(Br)c(Cl)c3c2O)c1	?	.	-32.7	.	.	.
OC[C@@H]1O[C@](CO)(O[C@H]2O[C@H](CO)[C@@H](O)[C@H](O)[C@H]2O)[C@H](O)[C@H]1O	/	.	/	/	/	/
NS(=O)(=O)c1ccc(NC(=O)CN2C(=O)COc3ccc(Cl)cc32)cc1	.	/	/	?	.	/
COc1cc(/C=N/Nc2nc(=O)[nH]nc2C)cc(OC)c1O	?	35.5µM	.	.	.	.
CCc1nc(SCC(=O)c2ccc(C)c(C)c2)n[nH]1	.	79.4µM	.	.	.	?
CCCCN(CCCC)S(=O)(=O)c1ccc(NC(=O)c2cccs2)cc1	.	.	.	14µM	?	.
COc1ccccc1CC(=O)Nc1ccc2nc(Nc3cccc(Cl)c3)cc(C)c2c1	?	/	/	?	3.98µM[quencher]	/
Cc1ccc(C(=O)Nc2ccc3nc(N4CCCCC4)cc(C)c3c2)cc1F	.	/	/	.	.	/
Cc1ccc(/C=N/Nc2nc(C(C)(C)C)cs2)o1	?	50.1µM	.	?	?	.
Cc1nnc(N/N=C\c2ccc(-c3ccccc3[N+](=O)[O-])o2)n1N	10µM	17.8µM	-65.2	?	?	.
Cc1ccc(C(=O)NC(=S)Nc2ccccc2N2CCCC2)cc1[N+](=O)[O-]	.	17.8µM	.	.	?	.
COc1ccc(-c2nc3cnc(OC)nc3n(C3CC3)c2=O)cc1	/	.	.	/	/	/
O=C(NCc1ccccc1)c1cnc2sc(N3CCCC3)nn2c1=O	.	/	/	.	.	/
SMILES	Tau ThT inhib	Sfp inh	Coupling enz	Tau FP inhib	Tau fluor counter	KDM4E inh
CCN1CC=C2C(C#N)=C(N)C(C#N)(C#N)C(c3cc(Cl)ccc3Cl)C2C1 (centres undefined)	13µM	.	.	?	.	?
CCCCc1cc2c(cn1)=C(OC(=O)c1cccs1)C(C)(OC(=O)CC)C(=O)C=2 (centres undefined)	.[11.5 µM]	.	.	.[11.6 µM]	.[11.6 µM]	.[11.4 µM]
Cc1[nH]c2ccccc2c1/C=N/NC(=O)c1ccccc1	/	.	.	/	/	/
C/C(=N\NC(=S)Nc1ccc(C(C)C)cc1)c1ccc2c(c1)OCO2	?	.	.	.	?	?
CN1CCN(CCC(=O)N/N=C/c2ccccc2F)CC1	.	.	.	.	.	.
CCOc1ccc(Nc2cc(Nc3ccccc3OCC)nc(C=C(C#N)C#N)n2)cc1	2.8µM	.	.	.	.	.
COCc1c(C(=O)N/N=C/c2c[nH]c3ccccc23)nnn1-c1nonc1N	/	.	.	/	/	/
COc1ccc(OC)c(NC(=O)Nc2ccc(Cl)cc2)c1	?	.	.	.	14µM[quencher]	.
CCOC(=O)c1c(C)[nH]c(CCC(=O)Nc2ccc(C)c(F)c2)c1C	.	/	/	.	?	/
C/C(=N\Nc1nc2c(s1)CCCC2)c1ccccc1	14µM	?	.	.	?	?
CCCOC(=O)NCCCN(C)C	/	.	.	/	/	/
Cc1cc(C)c(C)c(OCC(=O)Nc2ccc(S(=O)(=O)Nc3nc(C)cc(C)n3)cc2)c1	?	/	/	.	.	/
O=C(Nc1c(F)cc(F)cc1Br)c1ccco1	.	50µM	.	.	.	.
CC(=O)NNc1nc(-c2ccccc2)cs1	17.8µM	20µM	.	?	?	?
O=C(Nc1ccccc1C(=O)O)/C(=C/c1ccc([N+](=O)[O-])cc1)NC(=O)c1ccc(Br)o1	?	7.9µM	.	?	.	.
Cc1ccc(C)c2nc3sc(C(=O)N4CCOCC4)c(N)c3cc12	.	.	.	.[2.34 µM]	.[2.34 µM]	.
O=C(O)C=Cc1ccc(Cn2ccnc2)cc1	.	?	.	.	.	.
CCCCC(=O)Nc1nc(C)c(-c2csc(Nc3cc(OC)ccc3OC)n2)s1	?	.	.	?	16µM[quencher]	?
CC(C)=CCn1cnc2c1C(NOCc1ccccc1)=NCN2	.	.	.	.	.	.
CN1C(C(=O)c2ccccc2)=C(OC(=O)c2ccc(Br)cc2)c2ccccc2S1(=O)=O	?	/	/	.	.	/
Clc1ccc(SCCOCCN2CCCCC2)cc1	.	56.2µM	.	.	.	.
COc1ccc(C2=CC(=O)C=CC2=O)cc1	14.1µM	3.16µM	-36.0	35.5µM	?	14.1µM
CCOC(=O)CSc1nnc(NCC(=O)OC)c(=O)[nH]1	?	56.2µM	.	.	.	.
S=C1SCN(Cc2ccco2)CN1Cc1ccco1	?	?	.	.	.	.
COc1cc(C)c(NC(=O)C(=S)NCCc2ccccc2)cc1C	?	15.8µM	.	.	.	.
O=C(Nc1ccc(-c2csc(Nc3cccc(C(F)(F)F)c3)n2)cc1)c1ccccc1	?	.	.	.	10µM[quencher]	?
CSc1cnc2c(=O)n(C)c(=O)[nH]c2n1	.	.	.	.	.	?
COc1ncc2nc(CCc3ccccc3)c(=O)n(C3CC3)c2n1	/	.	.	/	/	/
